Source: PubChem BioAssay (NCI)
The panel holds about 79,000 compounds, 15% with a hit somewhere; the sample as a whole holds those more often. A number with no mark means an inactive call. The source made the active and inactive calls. Rule as the data show it: active = growth inhibition above about 70%; inactive = the rest.

Assay: NCI Yeast Anticancer Drug Screen. Data for the mgt1 strain (AID 153)
Details: S. cerevisiae mgt1 mutant growth inhibition, active compounds read high
Protocol: Growth inhibition of yeast strains with defined genetic alterations is measured as a screen for potential anti-cancer activity. Selected strains with alterations in DNA damage repair or cell cycle control were exposed to compounds and growth inhibition was measured relative to vehicle treated controls. The strain used in this assay is mgt1

SMILES	growth inhibition (at 1.2 µM) [%]	growth inhibition (at 3.7 µM) [%]	growth inhibition (at 11.0 µM) [%]	growth inhibition (at 33.0 µM)	growth inhibition (at 100.0 µM)
CS(=O)(=O)SCc1ccc([N+](=O)[O-])cc1	-2	-4	61	99% (active)	98% (active)
COC(=O)CC1CCc2c(ccc3ccccc23)C1(C)C(=O)OC (stereo not given)	-3	0	-2	17%	53%
CCOC(=O)C(C(=O)OCC)=P(c1ccccc1)(c1ccccc1)c1ccccc1	0	3	1	-6%	78% (active)
Cc1cc(C)nc(NS(=O)(=O)c2ccc(Nc3c4ccccc4nc4c(C(=O)NCCO)cccc34)cc2)n1	0	-1	-2	-1%	32%
O=C(O)c1ccccc1/C=N/N=C1c2ccccc2-c2ccccc21	-1	0	0	-1%	3%
O=c1ccc(=O)n(-c2ccccc2)[nH]1	0	19	35	70% (active)	97% (active)
O=[N+]([O-])c1cccc2nc3ccccc3c(NCCC[N+]3([O-])CCCCC3)c12	0	1	5	7%	56%
Oc1ccc2c(c1)C(O)CCCC2 (stereo not given)	-2	1	4	17%	71% (active)
